Laboratory results from the supplement of paper PMC4166925.
± gives the standard deviation of the averaged measurements. The full ranking holds about 33,000 sequences; the median of “E-score (dimensionless, -0.5 to 0.5)” is about -0.046, and the highest 2% start at about 0.36. The sample holds the highest values, similar sequences and a random draw of the others, so the mix is not that of the screen.

System: T1, SpTbr T-box DNA-binding domain (GST fusion)
T1 sequence: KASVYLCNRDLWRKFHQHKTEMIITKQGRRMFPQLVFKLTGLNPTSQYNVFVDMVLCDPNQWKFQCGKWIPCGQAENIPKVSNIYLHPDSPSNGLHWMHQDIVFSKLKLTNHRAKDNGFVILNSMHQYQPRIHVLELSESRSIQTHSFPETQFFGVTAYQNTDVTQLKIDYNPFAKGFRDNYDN
Experiment: PBM E-score of 8-mer (E-score (dimensionless, -0.5 to 0.5)); Tbr is Tbrain of the sea star Patiria miniata (Pm) or the sea urchin Strongylocentrotus purpuratus (Sp); higher = stronger binding preference
Conditions: the construct has about 5 more residues each side
Method: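 Universal protein-binding microarray (Agilent AMADID 016060, 60-bp probes with a 35-bp variable region) incubated with 200 nM GST-fused Strongylocentrotus purpuratus Tbr T-box DNA-binding domain (residues 362-554) in PBS pH 7.5. Scored for every ungapped 8-mer (given with its reverse complement) as E-score (range -0.5 to 0.5; >0.45 counts as bound) and Z-score of median probe intensity. Two replicate arrays (datasets 1 and 2).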
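Note: protein at 200 nM in PBS on universal double-stranded arrays.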

| Sequence | PBM E-score of 8-mer |
| --- | --- |
| TCTGTCAA | 0.109 ± 0.046 |
| CTTCACTA | 0.0992 ± 0.0044 |
| GCCTGTGA | 0.187 ± 0.0033 |
| GGCGACAA | 0.3676 ± 0.0007 |
| AGGTGCTC | 0.012 ± 0.081 |
| CGTGACAA | 0.364 ± 0.0037 |
| CACCTTGA | 0.367 ± 0.042 |
| AGTTAACA | 0.334 ± 0.023 |
| AGGGTGTA | 0.307 ± 0.035 |
| ACTGACAA | 0.165 ± 0.0096 |
| CGTTCAAG | -0.167 ± 0.0076 |
| GCTGTTAC | 0.0324 ± 0.031 |
| AGGCTGGG | -0.179 ± 0.012 |
| ACGCCGGC | 0.242 ± 0.0047 |
| ACGCGAAG | 0.185 ± 0.027 |
| ATAGGGAG | -0.00632 ± 0.036 |
| GGAGCAAC | 0.0231 ± 0.049 |
| AGTGTTAT | 0.372 ± 0.045 |
| AGCCAGAA | -0.268 ± 0.024 |
| GTTCGCGA | 0.389 ± 0.0052 |
| GGCCGTAC | -0.249 ± 0.0084 |
| CTTAGTGA | 0.0752 ± 0.0019 |
| GGTACTCA | -0.0116 ± 0.057 |
| CAGGTGAG | 0.399 ± 0.0058 |
| CGAAAACG | 0.0298 ± 0.05 |

| Sequence | PBM E-score of 8-mer |
| --- | --- |
| AGAAGACA | 0.0347 ± 0.065 |
| CATGTCGA | -0.0673 ± 0.11 |
| CACCTAGG | 0.392 ± 0.012 |
| AAACACCT | 0.442 ± 0.015 |
| CGCCACAA | 0.0762 ± 0.081 |
| TGGTGCAA | 0.214 ± 0.0077 |
| CGACGCGA | 0.159 ± 0.068 |
| GATGAGGC | -0.112 ± 0.027 |
| AAGCTTAG | -0.108 ± 0.11 |
| AGTGAGAG | 0.3 ± 0.0092 |
| AATGTGTA | 0.207 ± 0.05 |
| CTGGCACA | 0.1856 ± 0.00035 |
| GGCCCAGA | -0.2892 ± 0.0023 |
| TAACTACA | 0.0924 ± 0.085 |
| AAAGTTCA | -0.0472 ± 0.047 |
| AGACTGCG | 0.0627 ± 0.0045 |
| CGTGAGGA | 0.178 ± 0.011 |
| CGCGTGAC | 0.355 ± 0.02 |
| ACAACCAT | 0.0868 ± 0.041 |
| CGGTGTAA | 0.216 ± 0.014 |
| GCCACCCC | 0.181 ± 0.081 |
| CCACACTC | 0.374 ± 0.015 |
| CCCACGCC | 0.163 ± 0.014 |
| AGCACTCA | 0.079 ± 0.03 |
| TCATTTAA | -0.193 ± 0.036 |

| Sequence | PBM E-score of 8-mer |
| --- | --- |
| AGGTAGCA | 0.0725 ± 0.016 |
| AGTCTGGG | -0.278 ± 0.029 |
| TCTGTTAA | 0.131 ± 0.02 |
| CTGTCGCA | 0.235 ± 0.054 |
| AGCAGGTA | -0.132 ± 0.031 |
| CCTGGAGC | -0.16 ± 0.026 |
| TAACCCTA | -0.15553 ± 2.1e-05 |
| CCACCTCA | 0.172 ± 0.067 |
| CCTTCACA | 0.404 ± 0.0071 |
| AAAGAGGG | -0.0825 ± 0.036 |
| CTTGTGAA | 0.353 ± 0.034 |
| TGTGATAA | 0.377 ± 0.017 |
| CGTTAACA | 0.4129 ± 0.0026 |
| GGGCGTTA | 0.2697 ± 0.0022 |
| AGTGTCAT | 0.405 ± 0.017 |
| AGCGTGTC | 0.152 ± 0.072 |
| GATCGCAC | 0.442 ± 0.0075 |
| GATCGCTA | 0.136 ± 0.022 |
| AGGGACGA | 0.053 ± 0.072 |
| CAGTGTGC | 0.106 ± 0.0063 |
| GAGCAAGA | -0.187 ± 0.011 |
| CGGTCAGC | -0.186 ± 0.18 |
| AGGCGTCG | 0.349 ± 0.018 |
| GACACCCA | 0.374 ± 0.032 |
| ACGCGAGT | 0.107 ± 0.072 |

| Sequence | PBM E-score of 8-mer |
| --- | --- |
| AACAATGC | -0.018 ± 0.0069 |
| AGGTGCCA | 0.46212 ± 0.00034 |
| CGTGCTCA | -0.0222 ± 0.013 |
| CCCCAGCG | -0.148 ± 0.02 |
| ATCGTCAT | -0.00478 ± 0.05 |
| GAGTGAGA | 0.346 ± 0.023 |
| ATCGCGAT | 0.364 ± 0.011 |
| CACAAACC | -0.19 ± 0.028 |
| ATCAACAT | -0.111 ± 0.028 |
| ACGAGGTA | -0.0678 ± 0.011 |
| GTACTTGA | 0.0232 ± 0.044 |
| GTAGGTGA | 0.379 ± 0.023 |
| ATTGTCGA | 0.0605 ± 0.042 |
| ACAGGTGG | 0.316 ± 0.026 |
| AAACCTGA | -0.00426 ± 0.071 |
| CGCCACAG | 0.0527 ± 0.03 |
| GCATCCCA | -0.16 ± 0.063 |
| AAAGTGTC | 0.39331 ± 0.00039 |
| ACGGGCGG | -0.083 ± 0.0064 |
| AATGTGAT | 0.253 ± 0.0037 |
| ATTGCGAA | 0.284 ± 0.041 |
| ATTTGGCG | 0.118 ± 0.03 |
| AGACACCG | 0.0814 ± 0.026 |
| AACACTCA | 0.31 ± 0.0041 |
| AAGTGTTG | 0.422 ± 0.02 |

| Sequence | PBM E-score of 8-mer |
| --- | --- |
| CAAGTGTG | 0.453 ± 0.0056 |
| CCTAACTC | -0.0227 ± 0.032 |
| CCTCGCAG | 0.128 ± 0.0015 |
| GATAACAC | 0.414 ± 0.022 |
| AAGTGGTA | 0.083 ± 0.018 |
| GAGTGCGC | -0.0493 ± 0.043 |
| CCCAATGA | -0.198 ± 0.013 |
| ATGATGGA | -0.179 ± 0.029 |
| ATTCACTG | 0.0169 ± 0.045 |
| CAAGTAGA | -0.0961 ± 0.025 |
| GCGTGTCA | 0.313 ± 0.024 |
| TCGCGAAA | 0.403 ± 0.026 |
| ATAGCACC | 0.387 ± 0.011 |
| CGTTAAAA | 0.0585 ± 0.1 |
| AAGTGTGT | 0.331 ± 0.0059 |
| AGGCTTGG | -0.225 ± 0.031 |
| CAACCTGA | -0.0529 ± 0.059 |
| CCGTTAAC | 0.228 ± 0.007 |
| AGCGTGAC | 0.3372 ± 0.0013 |
| GTCCAGCA | -0.295 ± 0.06 |
| GCGTGAGA | 0.361 ± 0.03 |
| GGACTTGA | -0.12 ± 0.047 |
| TCATTGGA | -0.0638 ± 0.031 |
| ATTGACAA | 0.298 ± 0.026 |
| CACAGGTC | 0.198 ± 0.045 |

| Sequence | PBM E-score of 8-mer |
| --- | --- |
| ACTGCTCG | 0.0799 ± 0.013 |
| TTCGCCAA | 0.124 ± 0.054 |
| GTTTCACA | 0.38 ± 0.012 |
| CACACTTA | 0.447 ± 0.0064 |
| GGGGTAAC | -0.0298 ± 0.022 |
| TCATCTCA | 0.0482 ± 0.019 |
| AATCTGAT | -0.25 ± 0.015 |
| AATGGCCT | -0.0378 ± 0.026 |
| ATCGCGCG | 0.337 ± 0.004 |
| CGCGTCAC | 0.277 ± 0.039 |
| ACTTAAGT | -0.0767 ± 0.13 |
| ATGTGCGA | 0.47362 ± 0.00026 |
| CGCGTCAA | 0.313 ± 0.006 |
| AGGAGAGG | -0.247 ± 0.019 |
| GTAGGTTA | -0.184 ± 0.0098 |
| CTGCGAAC | 0.365 ± 0.0088 |
| CACCTCAA | 0.375 ± 0.024 |
| ACGTCACG | 0.217 ± 0.057 |
| TGAAACCA | -0.0205 ± 0.016 |
| CGGGTGAA | -0.3489 ± 0.0032 |
| CGATCACG | 0.221 ± 0.037 |
| GGGTGTCA | 0.475 ± 0.0055 |
| ACTCGCAG | 0.0332 ± 0.026 |
| GTGCGTCA | 0.187 ± 0.009 |
| AGTGTCAA | 0.453 ± 0.0054 |

| Sequence | PBM E-score of 8-mer |
| --- | --- |
| ACCTATTC | 0.0131 ± 0.033 |
| CAACGGTC | 0.11 ± 0.036 |
| ACACACCT | 0.44741 ± 0.0002 |
| AACAACGT | 0.00981 ± 0.00099 |
| CCCAACTA | -0.164 ± 0.083 |
| ACACCGGT | 0.246 ± 0.055 |
| ATACAGAC | -0.0432 ± 0.019 |
| AAGGTGGG | 0.242 ± 0.042 |
| ACTTGTGA | 0.412 ± 0.011 |
| TGTGCTAA | 0.26 ± 0.011 |
| ATTCAAAT | -0.0886 ± 0.04 |
| ATTGTCAG | 0.0298 ± 0.045 |
| CCGAACGC | -0.0118 ± 0.08 |
| CACTTCAA | 0.213 ± 0.013 |
| GAGTGTGA | 0.478 ± 0.0052 |
| GGTTGTTA | 0.213 ± 0.048 |
| ACGCAAGA | -0.0517 ± 0.024 |
| CGGTAGCA | 0.276 ± 0.031 |
| ATCGAGGC | -0.0694 ± 0.048 |
| AGGGGGAT | -0.262 ± 0.033 |
| AGGTTTAA | -0.0723 ± 0.017 |
| TACCTACA | -0.24 ± 0.016 |
